This is an account of results in PubChem BioAssay (Tox21).

“And” between values parts separate entries of the source, which are not always exact repeats. Equal entries are not always repeated. Records with an inconclusive call do not appear. Entries that show only a call come without a potency. The source made the active and inactive calls. The call rests on the fitted dose curve; in most records, active means well fitted cell-killing curve with a large enough effect in the repeat runs; inconclusive means weak or mixed curves, or effect the other way; inactive means flat fitted curve, though single readings scatter.
Potency means the concentration at half of the fitted maximal effect.

A short description of the assay: qHTS assay to identify small molecule antagonists of the retinoid acid receptor (RAR) signaling pathway - cell viability counter screen (AID 1159551). Further: nearly all actives have a fitted effect of over 35% in size. The following applies: C3RL4 cells viability, ATP luminescence (CellTiter-Glo), 6 h; series mostly up to 92.4 µM; activity change, negative = cytotoxicity: at the top concentration. The essentials:
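Following overnight attachment, C3RL4 reporter cells received DMSO-dissolved compounds and then retinol (1 uM final). Six hours later at 37 C, ATP content was measured by CellTiter-Glo luminescence.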
In general terms: Quantitative high-throughput screening tests each substance at several concentrations.
As to `Cc1cc(C)nc(NS(=O)(=O)c2ccc(N)cc2)n1`, the Potency entry is “inactive”.

On to `Cc1c(C(=O)O)c(O)cc2c1C(=O)c1c(O)c([C@@H]3O[C@H](CO)[C@@H](O)[C@H](O)[C@H]3O)c(O)c(O)c1C2=O`, for which the Potency is 33.5 µM (active) and 48.6 µM (active). For `CC12CCC(CC1)C(C)(C)O2`, the Potency result is “inactive”.

For `Cc1cn([C@H]2C=C[C@@H](CO)O2)c(=O)[nH]c1=O`, the Potency entry is “inactive”.

Take `O=C1NC(=O)C(c2ccccc2)(c2ccccc2)N1`: the Potency result was “inactive”. `O=c1[nH]cnc2c1ncn2[C@H]1CC[C@@H](CO)O1`: the Potency result is “inactive”. Take `CN[C@H]1CC[C@@H](c2ccc(Cl)c(Cl)c2)c2ccccc21`: the “activity change, negative = cytotoxicity” value was -5.94% [at 42.5 µM] (inactive). `O=C(Nc1ncc([N+](=O)[O-])s1)c1cccs1`: the Potency was 23.7 µM (active). Turning to `COc1ccc(C(Cl)=C(c2ccc(OC)cc2)c2ccc(OC)cc2)cc1`, the Potency entry was “inactive”. As for `CC/C(=C(\c1ccccc1)c1ccc(OCCN(C)C)cc1)c1ccccc1`, the Potency is 61.5 µM (active) and 61.1 µM (active) and 54.9 µM (active). In the case of `CCCCNC(=O)NS(=O)(=O)c1ccc(C)cc1`, the Potency entry was “inactive”. With `Nc1c(N=Nc2ccc(-c3ccc(N=Nc4cc(S(=O)(=O)O)c5ccccc5c4N)cc3)cc2)cc(S(=O)(=O)O)c2ccccc12`, the Potency is 17.2 µM (active). Consider `CCCCCCCC(=O)OCC(COC(=O)CCCCCCC)OC(=O)CCCCCCC`, for which the Potency entry was “inactive”.

Consider `CNNCc1ccc(C(=O)NC(C)C)cc1`, for which the Potency entry was “inactive”. In the case of `O=C1NS(=O)(=O)c2ccccc21`, the Potency result was “inactive”. Turning to `C=C(C)C(=O)OCC(C)O` (centres undefined), the Potency entry was “inactive”.

Take `O=C1O[C@H]([C@@H](O)CO)C(O)=C1O`: the Potency result is “inactive”. For the molecule `NC(=O)n1c(O)c(C(=O)c2cccs2)c2cc(Cl)ccc21`, the “activity change, negative = cytotoxicity” value was -0.791% [at 42.5 µM] (inactive). For the molecule `C/C=C/C=C/C(=O)O`, the Potency result was “inactive”.

For the molecule `CN(C)C(=S)SC(=S)N(C)C`, the Potency was 48.6 µM (active).

Turning to `O=C(O)CC(O)C(=O)O` (centres undefined), the Potency entry is “inactive”.

As to `O=S1(=O)OC(c2ccc(O)cc2)(c2ccc(O)cc2)c2ccccc21`, the Potency entry is “inactive”. `CCCC[P+](CCCC)(CCCC)CCCC`: the Potency entry is “inactive”. `CCCCOC(=O)c1ccc(O)cc1`: the Potency entry was “inactive”. Consider `CC(C)NCC(O)c1ccc(O)c(O)c1` (centres undefined), for which the Potency entry is “inactive”. Turning to `CCCCCCc1ccc(O)cc1O`, the Potency result is “inactive”.

Turning to `O=c1[nH]cc(F)c(=O)[nH]1`, the “activity change, negative = cytotoxicity” value is 6.47% [at 42.5 µM] (inactive). On to `CC(=O)C(=O)O`, for which the Potency entry was “inactive”. Same read-out and setting: to `NS(=O)(=O)c1cc2c(cc1Cl)NCNS2(=O)=O` belongs “inactive”.
